Measurements as given in PubChem BioAssay AID686978 (National Center for Advancing Translational Sciences (NCATS), 2013).
The whole screen tested about 420,000 compounds, of which about 64,000 (15%) were called active. Inconclusive results (about 27%) are left out. Only a sample is shown. Values without a mark were called inactive. Calls come from the whole dose curve; as a rule, active = well fitted inhibition curve with a large enough effect; inconclusive = small, poorly fitted or top-dose-only effect; inactive = flat fitted curve, though single readings scatter.
% is set by controls: 0 for no effect and ±100 for the full control effect; potency is the fitted concentration of half-maximal effect.

Experiment: qHTS for Inhibitors of human tyrosyl-DNA phosphodiesterase 1 (TDP1): qHTS in cells in absence of CPT; note: nearly all actives have a fitted effect of over 55% in size
Settings: DT40 Tdp1-/- hTDP1 cells, no CPT, ATP luminescence, 48 h; activity change, negative = growth inhibition: at 46.2 µM (top of the series)
Method in brief: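 Stably hTDP1-transfected Tdp1-null chicken DT40 cells were treated with library compounds minus camptothecin and grown for at least 48 hr at 37 °C, after which cellular ATP was quantified by luminescence.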
With `COC(=O)c1cc(=O)n(-c2c(Cl)cc(C(F)(F)F)cc2Cl)[nH]1` the “activity change, negative = growth inhibition” value was -2.3%.
For `O=C(Nc1cccnc1)c1cc2cc(Br)ccc2oc1=O`, the “activity change, negative = growth inhibition” value was 9.72%.
For `Cc1ccc(S(=O)(=O)N2C3C=CC(C3)C2C(=O)O)cc1` (stereo not given), the “activity change, negative = growth inhibition” value was -0.745%.
With `COc1ccc(NC(=O)c2cccc3c2C(=O)N(CC2CCCO2)C3)cc1OC` (stereo not given) the Potency was 23.1 µM (active).
For `CN(C)CCNC(=O)C(C(=O)c1ccccc1)n1ccccc1=O` (stereo not given), the Potency was “inactive”.
With `Cn1c(=O)c2c(SCC(=O)N3CCOCC3)nc(C3CC3)nc2n(C)c1=O` the “activity change, negative = growth inhibition” value was -17.1%.
With `COc1ccc(CCNC(=O)COC(=O)C2CC2C)cc1` (stereo not given) the “activity change, negative = growth inhibition” value was -13.2%.
In the case of `CC(/C=N/NC(=O)c1cc(-c2ccc3ccccc3c2)n[nH]1)=C\c1ccco1`, the Potency is reported as 23.1 µM (active).
For `CC(C)NC(=O)Nc1cccc2c1O[C@H](CN(C)S(=O)(=O)c1cccs1)[C@@H](C)CN([C@H](C)CO)C2=O`, the “activity change, negative = growth inhibition” value was -28.3%.
In the case of `O=C(Nc1cccc(S(=O)(=O)NC2=NCCC2)c1)c1ccc(F)cc1F`, the “activity change, negative = growth inhibition” value is reported as -20.4%.
In the case of `Cc1ccc(-c2cc(=O)c3ccc(F)cc3[nH]2)cc1`, the Potency is reported as 13 µM (active).
In the case of `Cc1cc(Br)ccc1NC(=O)CCCOc1cc(=O)n(C)c2ccccc12`, the Potency is reported as 25.9 µM (active).
For `COc1ccc2c(c1)N(C)/C(=C1/SC(=S)N(NC(C)=O)C1=O)S2`, the “activity change, negative = growth inhibition” value was 0%.
In the case of `CC1(C)C/C(=C(/C#N)C(N)=O)CCO1`, the “activity change, negative = growth inhibition” value is reported as -3.81%.
With `CC1(C)OC(=O)C2=C(C[C@@H](C3CCCCC3)O[C@@H]2c2ccc(Cl)cc2)O1` the Potency was 20.6 µM (active).
With `Cc1ccc(C(c2sc3nc(C)nn3c2O)N2CCN(c3ccc(F)cc3)CC2)cc1` (stereo not given) the “activity change, negative = growth inhibition” value was -20.8%.
With `CC(=NNC(=O)c1ccc2nc[nH]c2c1)c1ccc(Br)cc1` the “activity change, negative = growth inhibition” value was -25.5%.
For `COc1cc(C)c(C)cc1S(=O)(=O)N1CCCc2ccccc21`, the Potency was 16.4 µM (active).
In the case of `CC(C)N(c1ccccc1)c1ncnc(NCCC(=O)O)c1[N+](=O)[O-]`, the “activity change, negative = growth inhibition” value is reported as -3.06%.
For `CC1CCC2(CC1)NC(=O)N(CC(=O)NCc1ccco1)C2=O` (stereo not given), the “activity change, negative = growth inhibition” value was -3.31%.
For `O=C(CSc1ccccc1F)NC1CCS(=O)(=O)C1` (stereo not given), the “activity change, negative = growth inhibition” value was 4.81%.
For `CN(C(=O)COC(=O)Cc1ccccc1[N+](=O)[O-])C1CCS(=O)(=O)C1` (stereo not given), the “activity change, negative = growth inhibition” value was -9.32%.
For `Cc1c2cnn(CC(=O)NCc3ccccn3)c(=O)c2c(C)n1Cc1ccc(Cl)cc1`, the “activity change, negative = growth inhibition” value was -21.2%.
With `COC(=O)c1cc(NC(=O)c2ccco2)ccc1N1CCOCC1` the “activity change, negative = growth inhibition” value was -17.8%.
In the case of `Cn1c(=NC(=O)C2CC2)sc2cc(F)cc(F)c21`, the “activity change, negative = growth inhibition” value is reported as 1.11%.
In the case of `CCC(Sc1nncn1C)C(=O)Nc1nnc(-c2ccc(Cl)cc2)s1` (stereo not given), the “activity change, negative = growth inhibition” value is reported as -15.8%.
In the case of `CCOc1ccc(C(=O)Nc2cc(Cl)ccc2-n2cncn2)cc1OC`, the “activity change, negative = growth inhibition” value is reported as 6.08%.
In the case of `Cc1cccc(N(C(=O)c2ccc(CN3CCOCC3)o2)C(C(=O)NC2CCCCC2)c2ccc(F)cc2)c1` (stereo not given), the “activity change, negative = growth inhibition” value is reported as -16.1%.
In the case of `CCNC(=O)CC1C(=O)N(c2ccc(OC)cc2)C(=O)N1CCOC` (stereo not given), the “activity change, negative = growth inhibition” value is reported as 2.07%.
For `CC1CC(C)(C)CC2(C1)NC(=O)N(CC(=O)Nc1nccs1)C2=O` (stereo not given), the “activity change, negative = growth inhibition” value was 3.31%.
In the case of `O=C(CN1C(=O)NC(Cc2c[nH]c3ccccc23)C1=O)Nc1ccccc1C(F)(F)F` (stereo not given), the “activity change, negative = growth inhibition” value is reported as -3.58%.
For `Cc1cccc(C)c1-n1nnnc1C1(C)CCC(=O)N1CCOc1ccccc1` (stereo not given), the “activity change, negative = growth inhibition” value was -25.8%.
With `COc1ccc(NC(=O)c2ccc3oc(=O)c(S(=O)(=O)c4ccc(F)cc4)cc3c2)c(OC)c1` the “activity change, negative = growth inhibition” value was -18.6%.
In the case of `COC(=O)[C@@]1(Cc2ccc(F)cc2)[C@H]2c3cc(C(=O)N(C)C)n(CCc4c[nH]c5ccc(OC)cc45)c3C[C@H]2CN1C(=O)c1ccccc1`, the Potency is reported as 23.1 µM (active).
With `COCCNC(=O)C1C(=O)Nc2ccccc2C(=O)N1c1ccc2c(c1)OCCO2` (stereo not given) the “activity change, negative = growth inhibition” value was -5.81%.
With `O=C(NC1CC1)C1=C[C@H](c2coc3ccccc3c2=O)C[C@H](OCCCCO)O1` the “activity change, negative = growth inhibition” value was -1.23%.
In the case of `COc1cc(-c2nnc(NC(=O)C3=COCCO3)o2)cc(OC)c1OC`, the “activity change, negative = growth inhibition” value is reported as 5.88%.
For `O=C(CN1CCSCC1)N/N=C/c1ccc(F)cc1`, the “activity change, negative = growth inhibition” value was -12.8%.
For `COC(=O)c1ccc(/C=C2/C(=O)Oc3ccccc32)cc1`, the “activity change, negative = growth inhibition” value was -21.5%.
With `Cc1nc2c(OCC(=O)C(C)(C)C)cccn2c1N(C)Cc1cccs1` the “activity change, negative = growth inhibition” value was -75%.
With `CCc1ccc(OC(C)C(=O)Nc2ccc(S(=O)(=O)Nc3cc(C)on3)cc2)cc1` (stereo not given) the “activity change, negative = growth inhibition” value was -3.93%.
With `O=C(NCCCN1CCN(C2CCCCC2)CC1)Nc1ccccc1C(F)(F)F` the “activity change, negative = growth inhibition” value was 3.23%.
With `Cc1noc(C)c1COc1ccc2ccc(=O)oc2c1` the “activity change, negative = growth inhibition” value was 1.31%.
In the case of `Cc1ccc(C(=O)NN(CCC#N)C2=NS(=O)(=O)c3ccccc32)cc1`, the “activity change, negative = growth inhibition” value is reported as -5.12%.
With `COc1ccc(-c2nnc(SC(C)C(=O)NC3CC3)o2)cc1` (stereo not given) the “activity change, negative = growth inhibition” value was 12.8%.
In the case of `O=C(CCC(=O)c1ccccc1)NCc1cccc(C(F)(F)F)c1`, the “activity change, negative = growth inhibition” value is reported as -9.59%.
For `CC1=NN(C(=O)c2ccccc2Br)C(O)(c2cccnc2)C1` (stereo not given), the “activity change, negative = growth inhibition” value was -6.62%.
For `O=C(Nc1ccc(Cl)cn1)c1cnn2cccnc12`, the “activity change, negative = growth inhibition” value was -23%.
With `Cc1c(-c2ccccc2)n[nH]c1C(=O)N=Nc1c(O)[nH]c2ccccc12` the Potency was 23.1 µM (active).
In the case of `O=C1C2C3C=CC(C3)C2C(=O)N1c1ccc(-c2nc3ccccc3c(=O)o2)cc1` (stereo not given), the “activity change, negative = growth inhibition” value is reported as 15.5%.
